# Measured values published in PubChem BioAssay AID977622 (Broad Institute, 2014).
# Hit rate of the full screen: of about 1,900 compounds, fewer than 10 were called active. Roughly 39% stayed inconclusive and do not appear here.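 The calls were made as follows: active = Green signal of the normal strain falls at least twice as much as red signal of the resistant mutant, with overall culture growth loss under a set limit; inconclusive = no clear call, values can overlap the other calls; inactive = the rest.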 These entries were drawn from the full list.
# Experiments:
# [1] = growth inhibition of wild-type GFP E. coli, dose response, h38 mutant RFP, cherry-pick (AID 977622); conditions: 24 h; activity change: E. coli mixed culture, total growth OD600 at 50 uM, at 50 µM; E. coli WT ribosome GFP fluorescence, mixed culture, at 50 µM (top of the series)
# [2] = system: E. coli h38 humanized mutant ribosome RFP fluorescence, mixed culture, 24 h; test: as above; conditions: h38 mutant RFP at 50 uM; at 50 µM
SMILES,activity change [1] [%],outcome [1],activity change [2] [%]
Fc1ccc(-c2nc3c(Cl)cc(C(F)(F)F)cn3c2Cc2ccsc2)cc1,-5.9,inactive,5.92
COC(=O)CN1C(=S)N(c2ccc(F)cc2)C(=O)C1CC(=O)Nc1ccc(OC)cc1 (centres undefined),-4.61,inactive,9.32
CCOc1ccc(C(C)=O)cc1CN1C(=O)NC2(CCCCCCC2)C1=O,-23.9,inactive,-21
O=C(c1ccc2c3c(cccc13)CC2)N1CCN(c2ncccn2)CC1,-3.01,inactive,-11.5
Cc1ccc(NC(=O)CN(C)S(=O)(=O)c2cccc3cccnc23)cc1F,-37.4,inactive,-40.8
O=c1[nH]c2cc([N+](=O)[O-])ccc2c2ccccc12,4.42,inactive,
COC(=O)c1cc2c(c3c4cc(F)ccc4n(S(=O)(=O)c4cccc(C)c4)c13)C(=O)N(Cc1ccco1)C2,-11.5,inactive,17.4
O=C(Cc1ccc(Cl)cc1)c1ccc(O)cc1,-1.58,inactive,
Cc1ccc(Cc2c(-c3ccc(C#N)cc3)nc3ccc(Br)cn23)cc1,2.82,inactive,-11
O=c1c2ccccc2cnn1Cc1n[nH]c(=S)n1C1CC2CCC1C2 (centres undefined),-3.34,inactive,-28.9
Cc1cccc(-c2ccc([C@H]3[C@H](CO)N4CCCCN(S(=O)(=O)c5ccccc5C)C[C@@H]34)cc2)c1,4.65,inactive,11.4
Nc1ccc2nc(-c3ccc(Cl)cc3)[nH]c2c1,,inactive,-11.3
CS(=O)(=O)N1CC2CCCN2c2ccc(C(F)(F)F)cc21 (centres undefined),-10.4,inactive,2.53
Cc1ccc(C)c(N(CC(=O)NC2CCCC2)C(=O)c2oc(C(C)(C)C)cc2C)c1,-14.2,inactive,21
COc1cc2ccccc2cc1C(=O)NC1CCCCC1,-0.887,inactive,
COCCCNC(=O)c1ccc(-c2nc3ccccc3nc2-c2ccccc2)cc1,-2.27,inactive,8.8
Cc1ccc(NC(=O)CCCSc2ccccc2)cc1S(=O)(=O)N1CCOCC1,7.64,inactive,4.8
NC(=O)c1cc(C(=O)c2ccc(Cl)cc2)c[nH]1,-13.1,inactive,0.863
Cc1noc(C)c1NC(=O)Nc1ccc2c(c1)C(=O)N([C@@H](C)CO)C[C@H](C)[C@@H](CN(C)C(=O)Nc1ccc3c(c1)OCO3)OCCCC[C@H](C)O2,-13.3,inactive,7.1
O=C(c1ccccc1)N(c1ccccc1)c1nccc2ccccc12,-7.9,inactive,31.1
Cc1ccc(S(=O)(=O)Nc2ccccc2CNc2cccc(C)n2)cc1,-17.7,inactive,
CCC(C(=O)Nc1ccsc1C(=O)OC)c1ccccc1 (centres undefined),-5.91,inactive,40.7
CCOc1ccc(-c2nc(-c3cccs3)c(CC(=O)O)s2)cc1OC,-21.4,inactive,-8.71
COc1ccc(NS(=O)(=O)c2ccc(Cl)c(NC(=O)c3ccccc3F)c2)cc1,-40,inactive,-6.96
Cc1noc(C)c1NC(=O)Nc1ccc2c(c1)C(=O)N([C@@H](C)CO)C[C@@H](C)[C@H](CN(C)C(=O)Nc1ccc3c(c1)OCO3)OCCCC[C@H](C)O2,-12.5,inactive,-3.87
COc1cc(-c2ccc(N3C(c4ccsc4)=Cc4ccc(F)cc4C3c3c[nH]c4ccc(C#N)cc34)cc2)cc(OC)c1OC (centres undefined),7.16,inactive,8.77
c1ccc2c(c1)CSc1ccccc1N2,-5.5,inactive,-11.4
CC(C)=C(c1ccc(Cl)cc1)c1c(N)ncnc1N,-10.9,inactive,-21.6
